Values joined by “and” are separate entries in the source; they are usually repeats but may differ in a detail not shown here. Equal entries are not always repeated. Records with an inconclusive call do not appear. Where a call stands in place of a potency, no number is given. Active and inactive are the calls of the source. Unless noted, calls come from the whole dose curve; as a rule, active = well fitted curve in the direction sought with a large enough effect; inconclusive = small, poorly fitted or top-dose-only effect, or another doubt; inactive = no such curve, though single readings can be large; an effect the other way counts as inactive or inconclusive.
Legend:
[1] = Cell Viability - BJ (AID 421; calls by dose curve;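 note: potency is the fitted concentration of half-maximal effect; cells exposed to compound for 40 hours at 37 °C before readout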); conditions: BJ fibroblast viability, qHTS
How it was run: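 Cytotoxicity in human BJ foreskin fibroblasts is scored as loss of cellular ATP after a 40-hour exposure, measured by luciferase luminescence. Controls are DMSO and 100 uM tamoxifen.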

[2] = Cell Viability - HepG2 (AID 433; calls by dose curve;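 note: potency is the fitted concentration of half-maximal effect; cells exposed to compound for 40 hours; potency for ATP loss meaning cytotoxicity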); conditions: qHTS
How it was run: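 In this qHTS format, a 40 h, 37 °C compound incubation of HepG2 cells in complete medium precedes a 20 min CellTiter-Glo step at room temperature. Tamoxifen and doxorubicin serve as positive controls; Hill-equation fits yield AC50.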

[3] = Cell Viability - Mesenchymal (AID 546); conditions: mesenchymal cells viability, qHTS; activity change, negative = cytotoxicity: at 91.7 µM (top of the series);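 note: cells exposed to compound for 40 hours before reading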
How it was run: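 Human renal mesenchymal cells (glomerulus-derived), 1000 cells/well, 5 hr 37 °C pre-incubation; compound 40 hr, 37 °C; CellTiter-Glo, 20 min RT; luminescence; AC50 via Hill equation.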

[4] = Cell Viability - LYMP1-003 - Assay at 40 hr (AID 964); conditions: LYMP1-003 lymphoblastoid viability; series mostly up to 92.2 µM; note: nearly all actives have a fitted effect of over 60% in size; note: potency is the fitted concentration of half-maximal effect
How it was run: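 Viability is taken as cellular ATP, read by CellTiter-Glo luminescence after 40 h of compound exposure at 37 C. Cells: human lymphoblastoid line LYMP1-003 at 2500/well; AC50 values derived by Hill-equation fitting of concentration-response data.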

[5] = Cell Viability - LYMP2-004 (AID 966); conditions: LYMP2-004 lymphoblastoid cell viability, qHTS; series mostly up to 92.2 µM; note: nearly all actives have a fitted effect of over 65% in size
How it was run: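 AC50 values come from Hill modelling of concentration-dependent loss of intracellular ATP, measured by CellTiter-Glo luminescence. Human LYMP2-004 lymphoblastoid cells (2500/well) were exposed to compound for 24 h at 37 C.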

[6] = Cell Viability - LYMP2-021 (AID 974); conditions: LYMP2-021 lymphoblastoid cells viability; series mostly up to 92.2 µM; note: nearly all actives have a fitted effect of over 55% in size
How it was run: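 AC50 values come from Hill-equation fits to CellTiter-Glo luminescence (ATP content), read after 24 hour compound exposure at 37 C of 2500 LYMP2-021 lymphoblastoid cells/well; tetraoctylammonium bromide as positive control.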

[7] = Cell Viability - LYMP2-025 (AID 976); conditions: LYMP2-025 lymphoblastoid cell viability; series mostly up to 92.2 µM
How it was run: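 Cytotoxicity read as loss of intracellular ATP (luciferase luminescence) after 24 h compound treatment at 37 C. Uses LYMP2-025 lymphoblastoid cells in 1536-well format; Hill-equation modelling gives AC50; tetraoctylammonium bromide as positive control.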

[8] = Cell Viability - LYMP2-002 (AID 977); conditions: LYMP2-002 lymphoblastoid cell viability, qHTS; series mostly up to 92.2 µM
How it was run: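 Human lymphoblastoid cells, 2500/well, complete medium; 5 h 37 C settle; compound 24 h 37 C; CellTiter-Glo, 30 min RT; luminescence. Decrease in ATP = cytotoxicity; AC50 via Hill equation.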

[9] = Cell Viability - LYMP2-008 (AID 980); conditions: LYMP2-008 lymphoblastoid cell viability, qHTS; series mostly up to 92.2 µM; note: nearly all actives have a fitted effect of over 60% in size; note: potency is the fitted concentration of half-maximal effect
How it was run: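 Cytotoxicity determined from ATP-dependent luciferase luminescence (CellTiter-Glo) following 24 h compound exposure of human lymphoblastoid LYMP2-008 cells at 37 C. Concentration-response data fitted to the Hill equation to give AC50.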

[10] = Cell Viability - LYMP2-014 (AID 983); conditions: LYMP2-014 lymphoblastoid cells, viability qHTS; series mostly up to 92.2 µM; note: nearly all actives have a fitted effect of over 50% in size
How it was run: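 Intracellular ATP loss, read by luciferase luminescence, measures acute cytotoxicity after 24 h compound exposure of lymphoblastoid LYMP2-014 cells (2500/well, 37 C). Concentration-response data fitted to the Hill equation for AC50.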

[11] = Cell Viability - LYMP2-016 (AID 984); conditions: LYMP2-016 lymphoblastoid cell viability, qHTS; series mostly up to 92.2 µM; note: nearly all actives have a fitted effect of over 55% in size
How it was run: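 Concentration-dependent ATP depletion measured in LYMP2-016 lymphoblastoid cells, 24 h, 37 C; luciferase-based luminescent detection; Hill-equation AC50.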

[12] = Cell Viability - LYMP2-018 (AID 985); conditions: LYMP2-018 lymphoblastoid cells, viability (qHTS); series mostly up to 92.2 µM; note: nearly all actives have a fitted effect of over 50% in size; note: potency is the fitted concentration of half-maximal effect
How it was run: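 Viability read as CellTiter-Glo luminescence (cellular ATP) after 24 hr compound exposure at 37 C of 2500 LYMP2-018 lymphoblastoid cells/well, pre-plated 5 hr. Hill-equation modelling gave AC50.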

[13] = Cell Viability - LYMP2-020 (AID 986); conditions: series mostly up to 92.2 µM; note: nearly all actives have a fitted effect of over 55% in size; note: potency is the fitted concentration of half-maximal effect
How it was run: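 Cytotoxicity in qHTS format: luminescent ATP readout from CellTiter-Glo after 24 h compound exposure at 37 C in complete medium. LYMP2-020 lymphoblastoid cells were seeded at 2500/well; concentration-response data fitted to the Hill equation for AC50.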

[14] = Cell Viability - LYMP2-022 (AID 987); conditions: LYMP2-022 lymphoblastoid cell viability; series mostly up to 92.2 µM; note: nearly all actives have a fitted effect of over 55% in size; note: potency is the fitted concentration of half-maximal effect
How it was run: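 Cytotoxicity read as decreased cellular ATP (CellTiter-Glo luminescence, 30 min room temperature) after 24 hours compound exposure of 2500 lymphoblastoid LYMP2-022 cells/well at 37 C. Concentration-response data fitted with standard Hill equation for AC50.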

[15] = Cell Viability - LYMP2-026 (AID 989); conditions: LYMP2-026 lymphoblastoid cell viability, qHTS; series mostly up to 92.2 µM; note: nearly all actives have a fitted effect of over 50% in size
How it was run: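 Cytotoxicity read as ATP-dependent luminescence (CellTiter-Glo, 30 min room temperature) after 24 h compound treatment at 37 C. LYMP2-026 lymphoblastoid line seeded at 2500 cells/well; AC50 derived by standard Hill equation.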

[16] = Cell Viability - LYMP1-002 - Assay at 40 hr (AID 994); conditions: LYMP1-002 lymphoblastoid cell viability; series mostly up to 92.2 µM; note: nearly all actives have a fitted effect of over 60% in size
How it was run: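 Cytotoxicity was read as loss of cellular ATP (CellTiter-Glo luminescence) after 40 hr compound exposure at 37 C of 2500 LYMP1-002 lymphoblastoid cells per well. Concentration-response data were fitted with the standard Hill equation to give AC50.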

[17] = qHTS assay for small molecule antagonists of retinoid X receptor alpha signaling (AID 588546; active = well fitted inhibition curve with a large enough effect in the signal ratio, with a control signal flat, not every such curve was filed as active; the % refers to the signal ratio;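 note: cells stimulated with 9-cis-retinoic acid as agonist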); conditions: HEK293T RXRa-UAS-bla, beta-lactamase ratio, antagonist mode; measured here: W530 green channel, cytotoxicity proxy
How it was run: (§1)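 Beta-lactamase reporter inhibition, read as CCF4 fluorescence ratio (ex 405, em 460/530 nm) after 2 h at RT. HEK293T UAS-bla cells, 2500/well, were stimulated with 9-cis-RA at 500 or 100 nM final alongside test compound for 18 h at 37 C.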

[18] = target: Retinoic acid receptor RXR-alpha (Homo sapiens) (UniProt P19793); assay: as above; conditions: HEK293T RXRa-UAS-bla, beta-lactamase ratio, antagonist mode
How it was run: as §1

[19] = qHTS assay for environmental chemicals that activate the Aryl hydrocarbon Receptor (AhR) signaling pathway (AID 651777); conditions: 1A2-DRE human hepatoma cells, luciferase, 24 h; activation: stronger effect = higher value; note: nearly all actives have a fitted effect of over 15% in size
How it was run: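 Concentration–response screening used 1,200 1A2-DRE cells per well, 24 hr compound exposure (37 C, 5% CO2), and One-Glo luminescence as the AhR-driven CYP1A2 reporter signal.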

[20] = qHTS assay for cell viability of HEK293 cells (AID 743288); conditions: ATP luminescence (CellTiter-Glo), 18 h; max response: stronger effect = lower value; note: nearly all actives have a fitted effect of over 50% in size
How it was run: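 HEK293, 18 h, 37 C, ATP luminescence. Cells at 2,000/well were allowed at least 5 h to settle before dosing; CellTiter-Glo developed 30 min at RT.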

Sequence of Retinoic acid receptor RXR-alpha (Homo sapiens) (P19793 whole entry, looked up): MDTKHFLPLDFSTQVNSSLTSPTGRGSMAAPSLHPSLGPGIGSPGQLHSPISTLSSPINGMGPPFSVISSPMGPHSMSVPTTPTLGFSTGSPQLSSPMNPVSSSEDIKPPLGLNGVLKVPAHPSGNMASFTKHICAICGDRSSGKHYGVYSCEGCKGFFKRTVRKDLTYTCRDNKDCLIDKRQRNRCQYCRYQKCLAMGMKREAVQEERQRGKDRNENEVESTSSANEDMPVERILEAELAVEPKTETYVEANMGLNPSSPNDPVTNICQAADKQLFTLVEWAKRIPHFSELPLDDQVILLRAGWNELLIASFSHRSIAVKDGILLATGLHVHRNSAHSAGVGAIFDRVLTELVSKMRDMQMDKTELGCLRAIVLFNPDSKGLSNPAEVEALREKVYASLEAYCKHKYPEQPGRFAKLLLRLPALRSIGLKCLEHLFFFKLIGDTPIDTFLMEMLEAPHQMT

Structure (SMILES)	Potency [1]	Potency [2]	Potency [3]	Potency [4]	Potency [5]	Potency [6]	Potency [7]	Potency [8]	Potency [9]	Potency [10]	Potency [11]	Potency [12]	Potency [13]	Potency [14]	Potency [15]	Potency [16]	max response [17] [%]	max response [18]	activation [19]	max response [20]
c1ccc2c(c1)ccc1ccccc12	> 92 µM (inactive)	> 92 µM (inactive)	inactive	inactive	inactive	inactive	inactive	inactive	inactive	inactive	inactive	inactive	inactive	inactive	inactive	inactive	-0.251	9.87% (inactive)	0.646% (inactive) and 0.0503% (inactive)	2.85% (inactive) and -2.95% (inactive)
CCCCC(CC)COCCCN (configuration not stated)	> 92 µM (inactive)	> 92 µM (inactive)	inactive	inactive	inactive	inactive	inactive	inactive	inactive	inactive	inactive	–	inactive	inactive	inactive	inactive	3.99	10.8% (inactive)	-0.398% (inactive)	10.2% (inactive)
OC1CCCCC1	> 92 µM (inactive)	> 92 µM (inactive)	inactive	inactive	inactive	inactive	inactive	inactive	inactive	inactive	inactive	inactive	inactive	inactive	inactive	inactive	10.1	-3.43% (inactive)	-0.284% (inactive)	10.8% (inactive)
Cc1ccc(C(=O)O)cc1[N+](=O)[O-]	> 92 µM (inactive)	> 92 µM (inactive)	inactive	inactive	inactive	inactive	inactive	inactive	inactive	inactive	inactive	inactive	inactive	inactive	inactive	inactive	-6.14	8.29% (inactive)	-0.0314% (inactive)	1.99% (inactive)
CCCCCCN	> 92 µM (inactive)	> 92 µM (inactive)	inactive	inactive	inactive	inactive	inactive	inactive	inactive	inactive	inactive	inactive	inactive	inactive	inactive	inactive	-7.66	2.42% (inactive)	-0.159% (inactive)	-3.69% (inactive)
C/C=C1/C(=O)C[C@H]2[C@@H]3CCC4=CC(=O)CC[C@]4(C)[C@H]3CC[C@]12C	> 92 µM (inactive)	> 92 µM (inactive)	–	39.8 µM (active)	inactive	–	–	–	50.1 µM (active)	–	–	50.1 µM (active)	39.8 µM (active)	39.8 µM (active)	–	–	–	–	1.95% (inactive)	–
c1ccc(COCc2ccccc2)cc1	> 92 µM (inactive)	> 92 µM (inactive)	inactive	inactive	inactive	inactive	inactive	inactive	inactive	inactive	inactive	inactive	inactive	inactive	inactive	inactive	-0.558	-1.13% (inactive)	-0.601% (inactive)	0.589% (inactive)
Cc1ccccc1OCC1CO1 (configuration not stated)	> 92 µM (inactive)	> 92 µM (inactive)	inactive	inactive	inactive	inactive	inactive	inactive	inactive	inactive	inactive	inactive	inactive	inactive	inactive	inactive	-1.65	0.471% (inactive)	-0.0777% (inactive)	-12.7% (inactive)
CC(=O)Nc1cccc(C)c1	> 92 µM (inactive)	> 92 µM (inactive)	inactive	inactive	–	inactive	inactive	inactive	inactive	inactive	inactive	inactive	inactive	inactive	inactive	inactive	1.11	1.56% (inactive)	0.306% (inactive)	2.07% (inactive)
C[Si](C)(C)Cl	> 92 µM (inactive)	> 92 µM (inactive)	inactive	inactive	inactive	inactive	inactive	inactive	inactive	inactive	inactive	inactive	inactive	inactive	inactive	inactive	3.42	16.7% (inactive)	1.28% (inactive)	-4.36% (inactive)
C=CC1CO1 (configuration not stated)	> 92 µM (inactive)	> 92 µM (inactive)	inactive	inactive	inactive	inactive	inactive	inactive	inactive	inactive	inactive	inactive	inactive	inactive	inactive	inactive	-2.46	-9.54% (inactive)	-0.433% (inactive)	-1.41% (inactive)
CCCCCCCCC1CO1 (configuration not stated)	> 92 µM (inactive)	> 92 µM (inactive)	inactive	inactive	inactive	inactive	inactive	inactive	inactive	inactive	inactive	inactive	inactive	inactive	inactive	inactive	-6.6	-3.61% (inactive)	0.826% (inactive)	4.27% (inactive)

— PubChem BioAssay (NCATS)
